Screening data (PubChem BioAssay)
Shown are actives, neighbours in structure and some others; about 1.3% of the full set was active somewhere.
GCN5L2 inh – qHTS Assay for Inhibitors of GCN5L2 | Histone acetyltransferase KAT2A (Homo sapiens), Q92830 | GCN5L2 HAT assay, ThioGlo1 CoA-SH fluorescence | Potency, µM (doses to about 58.9 µM), most hits filed as inhibitors | 0.21% of 390,000 active | AID 504327, 2011
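GCN5L2 (20nM final) in 50mM HEPES, 0.1mM EDTA pH 7.5, 0.01% Tween-20 was preincubated 15 min at room temperature with compound, then given ThioGlo1 (50uM), H3(1-25) peptide (75uM) and acetyl-CoA (70uM); CoA-thiol fluorescence (Ex340/Em540) was read at 0 and 20 min.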
Giardia kill – Small Molecules that selectively kill Giardia lamblia: qHTS; Giardia lamblia trophozoite viability; activity change, % at 7.66 µM, hits read low; 0.15% of 340,000 active; AID 540267, 2011; in the data active = activity change below about -80%; inconclusive = between about -30% and that limit;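 also: parasites exposed to compound for two days anaerobically before the ATP read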
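Anaerobic 48 hrs incubation at 37 deg C of 100 trophozoites/well with test compounds; ATPLite 1-Step luminescence, 15-30 min RT, reports cellular ATP as viability.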
GALK inh – qHTS Assay for Inhibitors of Human Galactokinase (GALK); P51570; 0.007% of 270,000 active; Potency, µM (highest dose often 57.5 µM), hits mostly inhibitors; Purified GALK, Kinase-Glo residual ATP luminescence; AID 1868, 2009
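GALK at 5 nM final was combined with compound, 35 uM ATP and 100 uM galactose in HEPES pH8.0 with MgCl2 and DTT. The reaction ran one hour at room temperature before luminescent ATP detection.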
TrxR1 substrate – qHTS Assay for Substrates of Mammalian Selenoprotein Thioredoxin Reductase 1 (TrxR1): qHTS. purified TrxR1 substrate turnover, NADPH consumption readout. 0.01% of 390,000 active. AID 588456, 2011. Potency, µM (top dose mostly 114 µM); also: nearly all actives have a fitted effect of over 50% in size
Target sequence (O89049 whole entry, looked up): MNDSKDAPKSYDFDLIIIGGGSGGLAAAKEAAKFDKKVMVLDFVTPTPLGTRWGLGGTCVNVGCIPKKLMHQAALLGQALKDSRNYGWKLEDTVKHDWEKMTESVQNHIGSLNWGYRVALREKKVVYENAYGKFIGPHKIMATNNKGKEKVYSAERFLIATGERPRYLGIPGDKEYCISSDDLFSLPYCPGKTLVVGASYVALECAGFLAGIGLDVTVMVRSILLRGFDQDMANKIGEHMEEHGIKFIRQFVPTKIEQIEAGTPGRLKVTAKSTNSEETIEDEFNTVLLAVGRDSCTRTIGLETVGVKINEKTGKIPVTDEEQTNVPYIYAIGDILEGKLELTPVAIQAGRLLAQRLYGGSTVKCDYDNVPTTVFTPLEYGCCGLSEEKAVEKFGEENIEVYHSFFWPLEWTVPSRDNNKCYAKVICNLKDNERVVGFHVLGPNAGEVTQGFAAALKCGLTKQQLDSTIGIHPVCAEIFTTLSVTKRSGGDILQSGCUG
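Rat TrxR1, dispensed at 90 nM, was prereduced with 400 uM NADPH (final) for 5 min at ~22 deg C, then incubated with compound 15 min before 400 uM selenite. A first-read NADPH fluorescence drop versus no-compound background flagged substrates.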
rTrxR1 inhibitor – qHTS Assay for Inhibitors of Mammalian Selenoprotein Thioredoxin Reductase 1 (TrxR1): qHTS; 1% of 390,000 active; Thioredoxin reductase 1, cytoplasmic (Rattus norvegicus), O89049; Potency, µM (highest dose often 114 µM), hits mostly inhibitors; recombinant rTrxR1, NADPH fluorescence consumption, selenite substrate; also: nearly all actives have a fitted effect of over 65% in size
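Rat TrxR1 (90 nM in the dispensed reagent) was pre-reduced with 400 uM NADPH for 5 min at room temperature, then incubated with compound for 15 min. After 400 uM selenite was added, NADPH fluorescence (Ex 340/Em 450 nm) was followed for 8 min.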
Pin1 inhibitor – qHTS Assay to Find Inhibitors of Pin1; Peptidyl-prolyl cis-trans isomerase NIMA-interacting 1 (Homo sapiens), Q13526; Potency, µM (highest dose often 115 µM), most hits filed as inhibitors; AID 504891, 2011; 0.009% of 390,000 active; Pin1 FP peptide displacement, HiFluor488, 10 min; active = well fitted inhibition curve with a large enough effect in the polarisation, with a control signal flat, not every such curve was filed as active; inconclusive = small, poorly fitted or top-dose-only effect, or effect the other way, or a change in a side signal; inactive = no such curve, though single readings can be large or run the other way; the % refers to the polarisation
Target sequence (Q13526 whole entry, looked up): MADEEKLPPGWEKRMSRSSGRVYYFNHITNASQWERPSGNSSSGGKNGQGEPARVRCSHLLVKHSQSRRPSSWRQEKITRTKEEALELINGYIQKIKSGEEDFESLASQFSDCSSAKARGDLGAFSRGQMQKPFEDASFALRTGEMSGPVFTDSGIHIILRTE
Numbers stand for hits; i = inactive; ? = inconclusive; nt = no result given; ! = not confirmed by another sample; [ ] = remark or other dose. Unless noted, calls follow the shape of the dose curve; as a rule, active = well fitted curve in the direction sought with a large enough effect; inconclusive = small, poorly fitted or top-dose-only effect, or another doubt; inactive = no such curve, though single readings can be large; an effect the other way counts as inactive or inconclusive.

SMILES	GCN5L2 inh	Giardia kill	GALK inh	TrxR1 substrate	rTrxR1 inhibitor	Pin1 inhibitor
CCN1C(=O)/C(=C\C(=O)c2cccs2)c2cc(Br)ccc21	i	i	i	i	18µM	i
CN1CCN(c2ccc(Nc3nn4c(=O)c5ccccc5nc4s3)cc2)CC1	nt	nt	nt	nt	nt	i
NC(=O)C1CCN(c2ncc(-c3cccc(N4CCCCC4)c3)s2)CC1	nt	nt	nt	nt	nt	i
N#Cc1ccc(CSc2nnc(Cc3cccs3)n2Cc2ccco2)cc1	i	i	i	i	40µM	i
COc1ccccc1CNC(=O)CCS(=O)(=O)c1cccc2nonc12	i	i	i	i	?	i
CCCCCCCN1C(Nc2ccccc2)=NC[C@@H]1Cc1ccccc1	i	i	nt	i	i	i
Cc1ccc(C2C3CSCC=C3C(C#N)=C(N)C2(C#N)C#N)cc1 (stereo not given)	i	i	i	i	?	?
O=C(Nc1ccc(C(=O)N2CCC(N3CCCC3)CC2)cc1)c1ccc(Br)o1	i	i	nt	i	56.2µM	i
Cc1cc2c(cc1Cl)N(C(=O)Nc1ccc(Oc3cccnc3C)nc1)CC2	i	nt	nt	i	?	nt
COc1ccc(C(=O)n2nnc3ccccc32)cc1Br	i	i	i	i	4µM	i
COc1ccccc1NC(=O)c1c(NCc2ccc(C)o2)sc2c1CCCCC2	i	nt	nt	i	14µM	i
Cn1cnnc1SCC(=O)c1cc2ccccc2oc1=O	i	i	i	i	7.1µM	i
CC(=O)c1ccc(OCC(C)C)c(CC(C(N)=O)C(N)=O)c1	i	i	i	i	i	i
COc1ccccc1C(=O)NNC1=C(C(=O)C(F)(F)F)CCC1	i	i	i	i	45µM	i
CCOc1cc(/C=C2\CN(C)C/C(=C\c3ccc(O)c(OCC)c3)C2=O)ccc1O	i	i	i	i	56µM	i
Cc1snc(SCC(=O)c2ccc([N+](=O)[O-])cc2)c1C#N	6.3µM	i	i	i	?	i
CCOc1ccc(S(=O)(=O)N2CCC(c3ccncc3)CC2)cc1	i	nt	nt	i	i	i
COc1ccc(/C(C)=N/NC(=O)CNC(=O)/C=C\c2ccccc2)c(OC)c1	i	i	i	i	i	i
NC(=O)CSc1nnc(-c2ccco2)n1-c1ccccc1	i	i	i	i	i	i
Cc1cccc(C)c1OCC(=O)N/N=C/c1ccc2c(c1)OCO2	13µM	i	i	i	i	i
COc1ccc(-c2cc3ccc(O)c(CN4CCN(CCO)CC4)c3oc2=O)cc1OC	18µM	nt	nt	i	i	?
COc1cc(CCc2ccccc2)c(C(=O)O)c(O)c1CC=C(C)C	nt	i	nt	i	i	nt
CCOC(=O)C(NCc1ccc(F)cc1)(NC(=O)c1ccccc1)C(F)(F)F (stereo not given)	i	i	i	i	i	?
Cc1ccccc1CS(=O)(=O)Cc1ccc(C(=O)NCc2ccco2)o1	?	i	i	i	79µM	i
COc1ccc(N=Cc2nc(-c3ccccc3)oc2OC(C)=O)cc1	i	i	i	i	12.6µM	i
SMILES	GCN5L2 inh	Giardia kill	GALK inh	TrxR1 substrate	rTrxR1 inhibitor	Pin1 inhibitor
Cc1cccnc1NC(=O)c1ccc([N+](=O)[O-])o1	i	?	i	i	i	i
N#Cc1nc(-c2cccs2)oc1NCCCN1CCOCC1	35µM	i	i	i	i	i
CCC(C)NC(=O)c1cccc(OCc2c(C)noc2C)c1 (stereo not given)	i	i	i	i	i	i
CC1(C)CC(=O)c2sc(NC(=O)c3cccs3)nc2C1	i	-96	i	i	i	i
O=C(/C=C/Sc1ccc(C(F)(F)F)cn1)c1ccccc1	i	i	nt	i	1.3µM	i
CC(C)CN(CCCNC(=O)CN1C(=O)COc2ccc(S(=O)(=O)N3CCCCCC3)cc21)CC(C)C	i	i	i	i	56µM!	?
O=C1c2ccc(-c3ccc(F)cc3OCc3ccccc3)cc2S(=O)(=O)c2cccc(C(=O)N3CCN(c4ncc(Br)cn4)CC3)c21	i	i	nt	i	i	i
CS(=O)(=O)c1ccc(C(=O)NCCN2C(=O)S/C(=C\c3cccnc3)C2=O)cc1[N+](=O)[O-]	i	i	i	i	18µM	?
O=C(O)c1cc(/C=C/C(=O)c2cc(F)ccc2O)c2c(c1)COCO2	i	i	nt	i	44.7µM	i
C=C(CC)C(=O)c1ccc(OCC(=O)O)c(Cl)c1Cl	?	i	i	i	39.8µM	i
O=C(Nc1cccc2ncccc12)c1ccc([N+](=O)[O-])o1	i	-80	i	i	i	i
Cc1ccc(N2C(=O)[C@@H]3C(c4cccnc4)=NO[C@@H]3C2=O)cc1	i	i	i	i	45µM	i
CCC1CCCCN1CCCNC(=O)c1sc2nc(C)cc(C)c2c1-n1cccc1 (stereo not given)	i	nt	nt	i	i	i
COc1ccc(NC(=O)CCS(=O)(=O)c2cccc3nonc23)cc1	i	i	i	i	i	i
Cc1ccc2c(c1)c1c3n2CCN(C(=O)c2cccc(C(F)(F)F)c2)C3CCC1 (stereo not given)	i	nt	nt	i	i[11.4 µM]	i
CC(C)(C)n1ncc2c(=O)n(Cc3c(F)ccc(F)c3Cl)cnc21	nt	nt	nt	i	i	nt
N#Cc1ccccc1OC1=NS(=O)(=O)c2ccccc21	nt	nt	nt	nt	nt	i
COC(=O)C(NNc1ccccc1C)(NC(=O)c1ccc(F)cc1)C(F)(F)F (stereo not given)	i	i	i	i	28µM	i
Cn1cnc([N+](=O)[O-])c1C(=O)Nc1cccc([N+](=O)[O-])c1	?	?	i	i[0.0914 µM]	i	i
N#Cc1ccc(/C=C/C(=O)c2cccnc2)cc1	i	i	i	i	22µM	i
CCNC(=O)C/C(C)=N/NC(=O)C12CC3CC(CC(C3)C1)C2	i	i	nt	i	25.1µM	?
CCCC(=O)NC(=S)Nc1cccc(NC(=O)c2ccccc2)c1	i	i	i	i	22µM	i
O=C(O)c1ccc(N/N=C/c2cc3cc4c(cc3nc2Cl)OCCO4)cc1	i	-88.4	nt	i	i	?
